# IL-1B inflam inh – inhibitors of inflammasome signaling (IL-1 beta secretion); activity change, % at 57.5 µM; 360,000 compounds, 4.7% hits; THP-1 LPS/ATP IL-1B secretion, AlphaLISA, 16 h; stronger effect = lower value; in the data active = activity change below about -50%; inconclusive = mostly about -30% to -49%; note: % is set by controls: 0 for no effect and ±100 for the full control effect
#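 THP-1 cells pretreated 1 hr with compounds (up to 57.5 uM final), then stimulated with LPS (250 ng/mL final) plus ATP (1.25 mM final); secreted IL-1B measured by AlphaLISA after 16 hr, decreased signal indicating inhibition.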
# TDP1 cell CPT – growth inhibition of DT40 Tdp1-/-;hTDP1 cells with camptothecin (screen for TDP1 inhibitors). Potency, µM (titrated, usually from 46.2 µM), inactives show at the highest dose activity change, negative = growth inhibition, usual class: inhibitors. AID 686979. 420,000 compounds, 12% hits. chicken DT40 Tdp1-/-;hTDP1 cells + 20 nM CPT, ATP luminescence, 48 h; note: potency is the fitted concentration of half-maximal effect; % is set by controls: 0 for no effect and ±100 for the full control effect; nearly all actives have a fitted effect of over 55% in size
#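 Cell growth measured by CellTiter-Glo luminescence after a minimum 48 h, 37 C compound exposure with 20 nM CPT in Tdp1-knockout DT40 cells stably expressing hTDP1, seeded 400/well; qHTS titration format.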
# ASM inhibitor – inhibitors of human secretory acid sphingomyelinase. 340,000 compounds, 0.006% hits. P17405. Potency, µM (top dose mostly 57.5 µM), for inactives: at the highest dose activity change, negative = inhibition, actives largely listed as inhibitors. placental ASM, HMU-PC fluorogenic substrate, 60 min; note: potency is the fitted concentration of half-maximal effect
# Target sequence (P17405 47-631 limits assumed): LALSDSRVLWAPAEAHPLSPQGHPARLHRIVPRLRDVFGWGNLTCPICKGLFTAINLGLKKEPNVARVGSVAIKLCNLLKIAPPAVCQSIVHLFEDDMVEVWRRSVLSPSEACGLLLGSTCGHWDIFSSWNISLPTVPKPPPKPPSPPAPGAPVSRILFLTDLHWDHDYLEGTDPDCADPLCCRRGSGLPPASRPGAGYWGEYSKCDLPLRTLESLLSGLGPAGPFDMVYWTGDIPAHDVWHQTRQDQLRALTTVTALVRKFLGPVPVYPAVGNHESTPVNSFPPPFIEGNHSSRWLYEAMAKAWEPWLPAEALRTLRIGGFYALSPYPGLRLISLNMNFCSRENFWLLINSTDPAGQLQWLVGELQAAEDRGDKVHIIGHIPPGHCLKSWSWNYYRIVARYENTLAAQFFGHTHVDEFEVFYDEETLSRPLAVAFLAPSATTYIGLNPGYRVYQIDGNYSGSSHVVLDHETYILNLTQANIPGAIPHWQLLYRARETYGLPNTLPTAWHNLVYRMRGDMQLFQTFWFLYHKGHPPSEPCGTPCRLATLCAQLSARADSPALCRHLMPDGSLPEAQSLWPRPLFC
#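 Steps: dispense placental human ASM, pin compound, wait 10 min at room temperature, add HMU-PC0 substrate at 9 uM final, incubate 60 min at 37 °C, add stop solution raising pH to 10, read fluorescence.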
# HepG2 viability – counter-screen for TGF-b inhibitors: cytotoxicity in HepG2 cells. HepG2 CAGA-GFP viability, ATP luminescence, 18 h. Potency, µM (highest dose often 46.1 µM), for the others: at the top dose activity change, negative = cytotoxicity, hits mostly cytotoxic. 410,000 compounds, 0.76% hits. AID 588856; note: potency is the fitted concentration of half-maximal effect
#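 HepG2 CAGA-GFP cells (1000/well, DMEM with 1% FBS) received compound, then TGF-beta at 500 pg/mL final, and were incubated 18 hours at 37 degrees C. Viability was read by CellTiter-Glo luminescence. Media-only wells were set as complete cell-killing and DMSO as no toxicity.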
# TDP1 cell noCPT – qHTS for Inhibitors of human tyrosyl-DNA phosphodiesterase 1 (TDP1): qHTS in cells in absence of CPT. 420,000 compounds, 15% hits. Potency, µM (series often up to 46.2 µM), for the others: top-dose activity change, negative = growth inhibition, hits mostly inhibitors. DT40 Tdp1-/- hTDP1 cells, no CPT, ATP luminescence, 48 h; note: potency is the fitted concentration of half-maximal effect; % is set by controls: 0 for no effect and ±100 for the full control effect; nearly all actives have a fitted effect of over 55% in size
#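 A cellular qHTS used chicken DT40 cells lacking endogenous Tdp1 but carrying stably transfected human TDP1. Compounds were applied without camptothecin, and cell growth kinetics were judged by ATP-dependent luminescence after ≥48 hr.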
# TGFb SMAD3 inh – inhibitors of TGF-b signaling; HepG2 CAGA-GFP TGF-b/SMAD3 reporter, GFP fluorescence, 18 h; TGF-beta stimulated, 500 pg/mL final; AID 588855; 410,000 compounds, 1.2% hits; Potency, µM (series often up to 46.1 µM), for the others: top-dose activity, negative = inhibition, actives largely listed as inhibitors; note: potency is the fitted concentration of half-maximal effect; % is set by controls: 0 for no effect and ±100 for the full control effect; nearly all actives have a fitted effect of over 65% in size
#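 Inhibition of TGF-beta-driven CAGA-GFP reporter expression in HEPG2 cells is measured by cellular GFP fluorescence after 18 h stimulation with 500 pg/mL recombinant TGF-beta in 1% FBS medium at 37 degrees C.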
# Starred values were filed as active, the others as inactive; i = inactive; u = inconclusive; x = no result shown; [ ] = another dose, or the depositor's remark. This is a sample that favours compounds with a hit; in the whole collection about 19% have one here. Unless noted, calls come from the whole dose curve; as a rule, active = well fitted curve in the direction sought with a large enough effect; inconclusive = small, poorly fitted or top-dose-only effect, or another doubt; inactive = no such curve, though single readings can be large; an effect the other way counts as inactive or inconclusive.
SMILES,IL-1B inflam inh,TDP1 cell CPT,ASM inhibitor,HepG2 viability,TDP1 cell noCPT,TGFb SMAD3 inh
CCCN1C(=O)/C(=C/c2c(N3CCNC(=O)C3CC(=O)OCC)nc3c(C)cccn3c2=O)SC1=S (configuration not stated),14.8,18.4µM*,u,6.3%,16.4µM*,78.3%
OCCC1CN(Cc2cnc(-c3ccccc3)s2)CCN1C1CCCC1 (configuration not stated),-80.8*,6.6%,3.6%,-3.9%,-4.2%,-15.6%
CCOc1ccc2nc(N(Cc3ccccc3)C(=O)CCNC(C)=O)sc2c1,i,6.0%,-5.6%,0.0%,-1.5%,11.6%
CCS(=O)(=O)N1CCN=C1SCc1ccccc1,-1.2,-0.8%,1.9%,-28.5%,1.4%,7.3%
O=C(O)c1ccccc1C(=O)NCC(O)COc1ccc(Cl)cc1 (configuration not stated),u,-0.3%,-0.7%,-1.4%,-14.1%,4.1%
CCOc1ccc(NC(=O)/C(C#N)=C\c2ccc(N3CCCC3)c(C)c2)cc1,-23.1,u,-0.3%,9.1%,u,36.5%
COc1ccc(CC(N)c2csc(NC(=O)c3ccc(OC)cc3)n2)cc1 (configuration not stated),u,16.4µM*,x,-29.9%,20.6µM*,u
COC(=O)c1ccc2c(c1)C(C)(C)C(/C=C/c1ccc(O)cc1)=[N+]2C,-91.7*,2.51µM*,-2.4%,3.55µM*,2.82µM*,3.98µM*
O=C(Nc1cc(-c2ccccc2)cs1)c1ccco1,-29.1,u,-1.9%,-24.9%,14.6µM*,-19.4%
CC(NCC(O)c1ccc([N+](=O)[O-])cc1)C12CC3CC(CC(C3)C1)C2 (configuration not stated),-84.7*,u,-2.3%,-29.5%,u,9.1%
OC(Cc1ccnc2ccccc12)C(Cl)(Cl)Cl (configuration not stated),8.4,u,15.9%,-1.6%,10.3µM*,9.1%
COc1ccc(-c2ccc(C(=O)NCC(C)C)c3occc23)c(C)c1,u,u,x,-32.6%,u,-2.4%
COc1cc(NC(=O)c2noc3c2CC(C)CC3)c(OC)cc1Cl (configuration not stated),x,23.6%,x,1.7%,-0.2%,-25.6%
CCC(=O)c1ccc(OCC(O)CN2CCN(c3ccc(F)cc3)CC2)cc1 (configuration not stated),13.4,-2.2%,-1.9%,1.4%,-12.8%,-11.8%
Cc1oc(C)c2c(=O)cc(-c3ccc4c(c3)OCO4)cc(OC(=O)c3cccc(Cl)c3)c12,x,u,x,-10.6%,u,35.8%
CC(=O)c1ccccc1NC(=O)CSc1n[nH]c(=O)n1C1CC1,38.2,-5.9%,1.4%,10.6%,-13.6%,13.9%
Cc1ccc2nc(-c3ccccc3)cn2c1,0.3,u,-1.7%,-61.4%,18.4µM*,-6.4%
CCOc1ccc(C(=O)NCCc2csc(-c3ccc(C(F)(F)F)cc3)n2)cc1OCC,x,u,x,-1.4%,14.6µM*,0.0%
C=CC[C@@H](Cc1ccc(F)cc1)C(=O)OC[C@H]1CCCN1C(=O)[C@H](CC=C)CC(=O)N[C@H](CO)Cc1ccccc1,-2.9,20.6µM*,-8.5%,-33.4%,u,u
Cc1ccc(C(=O)Nc2c3c(nn2C(C)(C)C)CS(=O)(=O)C3)cc1[N+](=O)[O-],-20.8,-7.1%,-1.0%,-7.6%,14.0%,-1.6%
Fc1ccccc1COc1ccc(Br)cc1CNCc1ccncc1,-22.1,u,2.2%,-41.2%,u,-10.8%
COc1ccc(-c2cc(=O)oc3c(C)c(OC(C)C(=O)NCc4ccccn4)ccc23)cc1 (configuration not stated),-8.7,u,-2.0%,-4.2%,25.9µM*,-10.3%
Nc1nc2ncn(COCCO)c2c(=O)[nH]1,x,18.1%,x,5.0%,-4.0%,-1.1%
COc1ccc(NC(=O)Nc2nccs2)cc1,10.9,13µM*,0.4%,-25.2%,16.4µM*,7.5%
COc1ccc(/C=C(\C#N)C(=O)NC(C)c2ccccc2)cc1O (configuration not stated),-86.7*,-25.1%,-3.5%,-23.2%,u,0.0%
SMILES,IL-1B inflam inh,TDP1 cell CPT,ASM inhibitor,HepG2 viability,TDP1 cell noCPT,TGFb SMAD3 inh
Cc1cc(C(=O)CN2C(=O)NC3(CCCCC3)C2=O)c(C)n1-c1ccc2c(c1)OCO2,u,u,-7.4%,-3.9%,20.6µM*,-0.7%
O=C(Cn1[nH]c(=O)c2ccccc2c1=O)NNC(=O)c1ccccc1,21.4,-26.7%,7.9%,5.0%,-9.9%,8.7%
COCc1c(C(=O)N2CCC(N(C)C)C2)cnn1-c1ncc2c(n1)-c1ccccc1CCC2 (configuration not stated),x,5.1%[9.04 µM],x,x,-5.8%,x
O=C(CCc1nc(-c2ccccc2Cl)no1)NC1CCCC1,1.0,0.4%,1.3%,-7.5%,u,-0.7%
O=C1c2c(Cl)c(Cl)c(Cl)c(Cl)c2C(=O)N1c1nccs1,28.1,u,-0.4%,10.0%,u,-1.8%
O=C(NCCc1ccccc1)c1ccc2c(c1)N(Cc1ccccc1Cl)C(=O)c1ccccc1S2,x,u,x,-15.1%,u,u
CCN1CCN(c2ccccc2NC(=O)C(C)Oc2ccc(C(C)=O)cc2)CC1 (configuration not stated),-14.3,-27.5%,3.8%,-1.0%,10.7%,17.4%
CC(C)CCN1CCC(n2nccc2NC(=O)C2CCOC2)CC1 (configuration not stated),-5.9,-11.9%,2.9%,4.3%,23.8%,0.1%
COc1ccc(C(=O)N2CCN(S(=O)(=O)c3ccc(C)cc3C)CC2)cc1OC,0.0,-23.9%,-1.9%,-0.4%,u,0.0%
O=C(O)c1cc(S(=O)(=O)Nc2cccc3ccccc23)c(Cl)cc1Cl,28.1,-9.9%,3.2%,-20.1%,-13.0%,-4.5%
COc1ccc(CCNC(=O)c2ccc3c(c2)N(Cc2ccccc2Cl)C(=O)c2ccccc2S3)cc1OC,x,6.51µM*,x,-13.7%,7.31µM*,u
O=c1c2ccccc2ncn1-c1ccc(Cl)cc1Cl,-22.8,u,2.1%,9.5%,-14.7%,-10.9%

# High-throughput results (PubChem)
